Measurements from the supplement of paper PMC13380429.
Values without a mark were called inactive.

Tested on: Vero E6 infected with SARS-CoV-2
Experiment: inhibition of SARS-CoV-2 cytopathic effect; higher = more antiviral protection, active = above 15
Settings: 48 h

Row | Compound | inhibition of SARS-CoV-2 cytopathic effect (1 nM) [%] | inhibition of SARS-CoV-2 cytopathic effect (8.33 nM) [%] | inhibition of SARS-CoV-2 cytopathic effect (100 nM) [%] | inhibition of SARS-CoV-2 cytopathic effect (833.33 nM) [%] | inhibition of SARS-CoV-2 cytopathic effect (10000 nM)
1 | CCCN(C/C=C/I)C1CCc2cccc(O)c2C1 (stereo not given) [8-hydroxy-PIPAT] | 3.48 | 1.88 | 3.63 | 3.07 | -2.66%
2 | COc1ccnc(C[S+]([O-])c2nc3cc(OC(F)F)ccc3[nH]2)c1OC (stereo not given) [pantoprazole] | -1.17 | -2.35 | -4.09 | 0.78 | 0.79%
3 | N=C(N)NCCCC[C@@H]1NC(=O)CCSSC[C@@H](C(N)=O)NC(=O)[C@@H]2CCCN2C(=O)[C@H](Cc2c[nH]c3ccccc23)NC(=O)[C@H](CC(=O)O)NC(=O)CNC1=O [eptifibatide] | -0.98 | 8.08 | 3.25 | 2.75 | -2.38%
4 | CN[C@H]1C(=O)N[C@@H]2Cc3ccc(cc3)Oc3cc4cc(c3O[C@@H]3O[C@H](C(=O)O)[C@@H](O)[C@H](O)[C@H]3NC(=O)CCCCCCCCC(C)C)Oc3ccc(cc3Cl)[C@@H](O)[C@@H]3NC(=O)[C@H](NC(=O)[C@@H]4NC(=O)[C@@H](NC2=O)c2cc(cc(O)c2Cl)Oc2cc1ccc2O)c1ccc(O)c(c1)-c1c(O[C@H]2O[C@H](CO)[C@@H](O)[C@H](O)[C@@H]2O)cc(O)cc1[C@@H](C(=O)NCCCN(C)C)NC3=O [dalbavancin] | -5.95 | -0.74 | -2.73 | -0.14 | 1.46%
5 | CCOC(=O)c1c(O)nc2cccc3c2c1-c1ccccc1C3=O | 0.21 | 0.57 | 5.31 | 4.72 | 4.09%
6 | O=C(COc1ccc(C(=O)c2ccccc2)cc1)NC1CCN(Cc2ccccc2)CC1 [adiporon] | -2.19 | -0.76 | 0.29 | 0.19 | -1.05%
7 | CCNC(=O)N1CCN(CCCC(c2ccc(F)cc2)c2ccc(F)cc2)CC1 [amperozide] | -5.99 | -8.04 | -8.94 | -7.67 | -9.06%
8 | CCN1CCCC1CNC(=O)c1cc(S(N)(=O)=O)ccc1OC (stereo not given) [sulpiride] | 0.06 | -1.14 | 0.7 | 1.07 | 0.685%
9 | O=C(O)c1ccc(O)c2ncccc12 | 0.11 | 1.32 | 1.3 | 3.02 | 1.28%
10 | O=C1NC(=O)/C(=C/c2ccc3nccc(-c4ccncc4)c3c2)S1 | -0.58 | -1.8 | 1.55 | 2.78 | -1.1%
11 | C=C(c1ccccc1OCc1cccc(Cl)c1)n1ccnc1 [croconazole] | -1.55 | -2.51 | 0.21 | 2.28 | -1.36%
12 | CCN(CC)CCCCNc1ncc2cc(-c3cc(OC)cc(OC)c3)c(NC(=O)NC(C)(C)C)nc2n1 | -0.74 | 1.53 | -0.45 | -4.96 | 45.1% (active)
13 | CCCCN1CCC(CCC(=O)c2cc(Cl)c(N)cc2OC)CC1 | -0.14 | -0.19 | -0.31 | -1.87 | -3.77%
14 | O=C1C=Cc2cc(Br)ccc2C1=O [bonaphthone] | -0.83 | 0.78 | -2.18 | -1.56 | -2.53%
15 | C1=Cc2cccc(OCC3CNCCO3)c2C1 (stereo not given) [indeloxazine] | 1.29 | 2.5 | 1.2 | 0.43 | -0.62%
16 | Cc1nc2ccccn2c(=O)c1CCN1CCC(C(=O)c2ccc(F)cc2)CC1 [pirenperone] | 1.65 | 1.73 | -0.8 | 1.4 | 0.69%
17 | Nc1nccs1 [aminothiazole] | -0.84 | 1.04 | 0.28 | 2.14 | 1.48%
18 | Cc1c(C)c(NCC(=O)N(C)C2CCN(Cc3ccc(C(N)=O)cc3)CC2)c(C)c(C)c1N | -0.43 | -0.21 | 0.76 | -0.15 | 2.16%
19 | CN(C)C(=O)Nc1cccc(-c2ccc(N(C)C)cc2)c1 [atglistatin] | -1.57 | -1.64 | 1.22 | 0.77 | 1.31%

Row | Compound | inhibition of SARS-CoV-2 cytopathic effect (1 nM) [%] | inhibition of SARS-CoV-2 cytopathic effect (8.33 nM) [%] | inhibition of SARS-CoV-2 cytopathic effect (100 nM) [%] | inhibition of SARS-CoV-2 cytopathic effect (833.33 nM) [%] | inhibition of SARS-CoV-2 cytopathic effect (10000 nM)
20 | CC(=O)Nc1ccc(C(=O)O)cc1 [acedoben] | -1.13 | 3.16 | 1.58 | 0.73 | 3.31%
21 | O=C1Nc2ccc(Cl)cc2[C@@](C#CC2CC2)(C(F)(F)F)O1 [efavirenz] | -5.64 | -1.07 | 0 | -0.49 | -1.92%
22 | OCCOc1ccc(/C(=C(/CCCl)c2ccccc2)c2ccccc2)cc1 [ospemifene] | -2.23 | 1.01 | 3.19 | 3.68 | 8.11%
23 | O=C(O)c1ccc(-c2ccc3cc(O)c(C45CC6CC(CC(C6)C4)C5)cc3c2)cc1 | 5.35 | 1.59 | 3.64 | 3.49 | 5.63%
24 | CCCN1CC(NS(=O)(=O)N(CC)CC)CC2Cc3c(O)cccc3CC21 (stereo not given) [quinagolide] | -1.57 | -0.18 | -0.29 | -13.8 | -6.37%
25 | CC(C)(C)NC(=O)N[C@H](C(=O)N1C[C@H]2[C@@H]([C@H]1C(=O)NC(CC1CCC1)C(=O)C(N)=O)C2(C)C)C(C)(C)C (stereo not given in full) [boceprevir] | 0.88 | -0.31 | -1.61 | -1.89 | 1.17%
26 | CC[C@H](C)[C@@H]([C@@H](CC(=O)N1CCC[C@H]1[C@H](OC)[C@@H](C)C(=O)N[C@@H](Cc1ccccc1)c1nccs1)OC)N(C)C(=O)[C@@H](NC(=O)[C@H](C(C)C)N(C)C)C(C)C [dolastatin-10] | -1.47 | 0.79 | -2.31 | -3 | 0.49%
27 | CN(CCOc1ccc(CC2SC(=O)NC2=O)cc1)c1ccccn1 (stereo not given) [rosiglitazone] | -1.76 | -2.53 | -4.45 | -0.37 | 1.48%
28 | CCC(=O)O[C@@H]1CC(=O)O[C@H](C)C/C=C/C=C/[C@H](OC(C)=O)[C@H](C)C[C@H](CC=O)[C@H](O[C@@H]2O[C@H](C)[C@@H](O[C@H]3C[C@@](C)(OC(C)=O)[C@@H](OC(=O)CC)[C@H](C)O3)[C@H](N(C)C)[C@H]2O)[C@H]1OC [miocamycin] | 2.92 | 1.39 | 1.33 | 3.25 | -2.09%
29 | C[C@@]12C[C@@]3(O)O[C@@H](O1)[C@]1(COC(=O)c4ccccc4)[C@H]3C[C@@]12O[C@@H]1O[C@H](CO)[C@@H](O)[C@H](O)[C@H]1O [paeoniflorin] | -0.01 | 0.45 | 0.1 | 0.8 | 0.46%
30 | CCCS(=O)(=O)Nc1ccc(F)c(C(=O)c2c[nH]c3ncc(Cl)cc23)c1F | 0.68 | 0.41 | -0.45 | 2.16 | 1.71%
31 | CC(CCc1ccccc1)NC(C)C(O)c1ccc(O)cc1 (stereo not given) [buphenine] | 1.42 | 1.45 | -1.15 | -0.63 | -2.78%
32 | Fc1ccc(CN2CCC(Nc3ccc(C(F)(F)F)nn3)CC2)cc1F | 0.35 | 2.13 | 2.17 | 1.38 | -6.9%
33 | O=C(O)C1=CCCNC1 [guvacine] | 2 | 5.07 | 3.21 | 6.87 | 6.39%
34 | CC(C)(C)NC[C@H](O)COc1cccc2c1CCCC2=O [levobunolol] | -6.66 | -1.55 | -0.235 | 2.58 | 2.67%
35 | O=C(/C=C/c1ccc(O)c(O)c1)c1ccc(O)cc1O [butein] | -0.13 | 0.3 | 1.11 | 2.97 | 12.1%
36 | Cc1cc(O)c2c(=O)c3c(O)cc(O)c4c5c(O)cc(O)c6c(=O)c7c(O)cc(C)c8c1c2c(c34)c(c78)c65 [hypericin] | 3.48 | -1.72 | -6.89 | -0.08 | -4.81%
37 | Nc1nc(F)nc2c1ncn2[C@@H]1O[C@H](CO)[C@@H](O)[C@@H]1O [fludarabine] | -1.26 | -3.11 | -2.43 | 1.66 | -0.43%
